PubChem BioAssay (NCI)
This is part of a sample that, as a whole, favours compounds with a hit. Of some 79,000 tested, about 15% had one in any assay. Values without a mark were called inactive. Active and inactive are the calls of the source. No stated cut-off is given here; in the data, active means growth inhibition above about 70%; inactive means the rest.

Assays:
[1] = NCI Yeast Anticancer Drug Screen. Data for the rad52 strain (AID 147);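 further: 0% = growth of vehicle-treated control cultures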; conditions: S. cerevisiae rad52 mutant growth inhibition, active compounds read high
In short: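 The repair-mutant yeast strain was incubated with compounds, then growth was read and inhibition derived relative to vehicle.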

[2] = NCI Yeast Anticancer Drug Screen. Data for the wt1 strain (AID 149);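 further: 0% = growth of vehicle-treated wt1 cultures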; conditions: S. cerevisiae wt1 strain (SPY 50644) growth inhibition, active compounds read high
In short: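 Vehicle-normalised growth inhibition; strain wt1; compound exposure.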

[3] = NCI Yeast Anticancer Drug Screen. Data for the rad50EPP+ strain (AID 151);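 further: 0% = growth of vehicle-treated control cultures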; conditions: S. cerevisiae rad50 mutant strain, active compounds read high
In short: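 Vehicle-normalised growth inhibition; rad50EPP+ yeast strain, altered in DNA damage repair, compound-treated.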

[4] = NCI Yeast Anticancer Drug Screen. Data for the mgt1 strain (AID 153); conditions: S. cerevisiae mgt1 mutant growth inhibition, active compounds read high
In short: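 Vehicle-normalized growth inhibition is determined in mgt1 yeast, a strain selected for a defined alteration in DNA repair or cell cycle control.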

[5] = NCI Yeast Anticancer Drug Screen. Data for the rad50 strain (AID 155);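 further: 0% = growth of vehicle-only cultures of the same strain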; conditions: S. cerevisiae rad50 strain growth inhibition, active compounds read high
In short: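 A DNA repair-deficient yeast mutant serves as the test organism; compound-induced growth inhibition is calculated against vehicle-treated cells.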

[6] = NCI Yeast Anticancer Drug Screen. Data for the mec2-1 strain (AID 157); conditions: S. cerevisiae mec2-1 strain, active compounds read high
In short: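 Mutant yeast (mec2-1) grown with compound; growth inhibition relative to vehicle control reported.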

[7] = NCI Yeast Anticancer Drug Screen. Data for the rad14 strain (AID 159);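 further: 0% = growth of vehicle-treated control cultures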; conditions: S. cerevisiae rad14 strain growth inhibition, active compounds read high
In short: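 Vehicle-treated cultures served as the baseline for growth inhibition of a DNA repair-mutant yeast strain exposed to each compound.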

[8] = NCI Yeast Anticancer Drug Screen. Data for the sgs1 mgt1 strain (AID 161);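 further: 0% = growth of cultures given vehicle only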; conditions: S. cerevisiae sgs1 mgt1 strain, active compounds read high
In short: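 Yeast cells carrying a defined DNA-repair defect were exposed to test compounds. Growth inhibition was measured relative to vehicle-treated controls.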

[9] = NCI Yeast Anticancer Drug Screen. Data for the CLN2oe strain (AID 163);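 further: 0% = growth of vehicle-only control cultures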; conditions: S. cerevisiae CLN2oe strain, active compounds read high
In short: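 Compounds are applied to yeast harbouring a defined cell-cycle control change; reduced growth compared with vehicle-treated controls gives the value.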

[10] = NCI Yeast Anticancer Drug Screen. Data for the cln2 rad14 strain (AID 165);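 further: 0% = growth equal to vehicle treated cultures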; conditions: S. cerevisiae cln2 rad14 strain, active compounds read high
In short: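 Readout is yeast growth inhibition versus vehicle-treated controls, using a strain with cln2 and rad14 alterations exposed to compound.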

[11] = NCI Yeast Anticancer Drug Screen. Data for the bub3 strain (AID 167); conditions: S. cerevisiae bub3 mutant strain, active compounds read high
In short: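 Inhibition values come from growth of compound-treated mutant yeast normalised to vehicle-treated controls.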

[12] = NCI Yeast Anticancer Drug Screen. Data for the wt2 strain (AID 169);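 further: 0% = growth of vehicle-treated yeast cultures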; conditions: S. cerevisiae wt2 strain growth inhibition, active compounds read high
In short: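 Against vehicle-treated controls, the growth of yeast exposed to each compound was compared, and the inhibition was recorded.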

[13] = NCI Yeast Anticancer Drug Screen. Data for the mlh1 strain (AID 171);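 further: 0% = growth of vehicle-treated control cultures of the same strain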; conditions: S. cerevisiae mlh1 strain growth inhibition, active compounds read high
In short: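 Measured: yeast growth. Reference: vehicle-treated controls. Organism: strain with a defined alteration affecting DNA damage repair or cell cycle control, treated with compound.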

[14] = NCI Yeast Anticancer Drug Screen. Data for the mlh1 rad18 strain (AID 175); conditions: S. cerevisiae mlh1 rad18 strain growth inhibition, active compounds read high
In short: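 Genetically defined yeast (DNA repair-deficient) exposed to compounds; growth inhibition determined relative to vehicle.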

[15] = NCI Yeast Anticancer Drug Screen. Data for the rad18 strain (AID 177); conditions: S. cerevisiae rad18 mutant growth inhibition, active compounds read high
In short: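 Vehicle-treated cultures served as the baseline for scoring compound-induced growth inhibition in DNA-repair-mutant yeast.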

[16] = NCI Yeast Anticancer Drug Screen. Data for the sgs1 strain (AID 173);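 further: 0% = growth of vehicle-only control cultures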; conditions: S. cerevisiae sgs1 mutant, active compounds read high
In short: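 Each compound was added to cultures of the altered yeast strain. Growth was recorded, and inhibition was derived by comparison with vehicle controls.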

[17] = at 5.0 µM (retest, dose inferred, filed as 0.5)
[18] = at 50.0 µM (retest, dose inferred, filed as 5.0)

## O=C1C(=O)c2ccccc2C(O)=C1C(C1=C(O)c2ccccc2C(=O)C1=O)c1ccc(Cl)cc1
[1]; at 1.2 µM
  growth inhibition: 9%
[1]; at 3.7 µM
  growth inhibition: 26%
[1]; at 11.0 µM
  growth inhibition: 62%
[1]; at 33.0 µM
  growth inhibition: 60%
[1]; at 100.0 µM
  growth inhibition: 48%
[2]; at 1.2 µM
  growth inhibition: 4%
[2]; at 3.7 µM
  growth inhibition: 8%
[2]; at 11.0 µM
  growth inhibition: 31%
[2]; at 33.0 µM
  growth inhibition: 32%
[2]; at 100.0 µM
  growth inhibition: 29%
[3]; at 1.2 µM
  growth inhibition: 7%
[3]; at 3.7 µM
  growth inhibition: 28%
[3]; at 11.0 µM
  growth inhibition: 51%
[3]; at 33.0 µM
  growth inhibition: 48%
[3]; at 100.0 µM
  growth inhibition: 30%
[4]; at 1.2 µM
  growth inhibition: 4%
[4]; at 3.7 µM
  growth inhibition: 9%
[4]; at 11.0 µM
  growth inhibition: 64%
[4]; at 33.0 µM
  growth inhibition: 75% (active)
[4]; at 100.0 µM
  growth inhibition: 69%
[5]; at 1.2 µM
  growth inhibition: 11%
[5]; at 3.7 µM
  growth inhibition: 18%
[5]; [17]
  growth inhibition: -7%
[5]; at 11.0 µM
  growth inhibition: 51%
[5]; at 33.0 µM
  growth inhibition: 41%
[5]; [18]
  growth inhibition: 73% (active)
[5]; at 50.0 µM
  growth inhibition: 92.5% (active)
[5]; at 100.0 µM
  growth inhibition: 31%
[6]; at 1.2 µM
  growth inhibition: 10%
[6]; at 3.7 µM
  growth inhibition: 18%
[6]; [17]
  growth inhibition: -5%
[6]; at 11.0 µM
  growth inhibition: 60%
[6]; at 33.0 µM
  growth inhibition: 63%
[6]; [18]
  growth inhibition: -6%
[6]; at 50.0 µM
  growth inhibition: 72.2% (active)
[6]; at 100.0 µM
  growth inhibition: 65%
[7]; at 1.2 µM
  growth inhibition: 5%
[7]; at 3.7 µM
  growth inhibition: -6%
[7]; at 11.0 µM
  growth inhibition: 28%
[7]; at 33.0 µM
  growth inhibition: 32%
[7]; at 100.0 µM
  growth inhibition: 15%
[8]; [17]
  growth inhibition: -2%
[8]; [18]
  growth inhibition: 21%
[8]; at 50.0 µM
  growth inhibition: 60.1%
[9]; at 1.2 µM
  growth inhibition: 3%
[9]; at 3.7 µM
  growth inhibition: 12%
[9]; at 11.0 µM
  growth inhibition: 60%
[9]; at 33.0 µM
  growth inhibition: 66%
[9]; at 100.0 µM
  growth inhibition: 63%
[10]; [17]
  growth inhibition: 0%
[10]; [18]
  growth inhibition: 3%
[10]; at 50.0 µM
  growth inhibition: 42.4%
[11]; at 1.2 µM
  growth inhibition: -1%
[11]; at 3.7 µM
  growth inhibition: 5%
[11]; [17]
  growth inhibition: -3%
[11]; at 11.0 µM
  growth inhibition: 55%
[11]; at 33.0 µM
  growth inhibition: 66%
[11]; [18]
  growth inhibition: 34%
[11]; at 50.0 µM
  growth inhibition: 80% (active)
[11]; at 100.0 µM
  growth inhibition: 50%
[12]; at 1.2 µM
  growth inhibition: 4%
[12]; at 3.7 µM
  growth inhibition: 15%
[12]; at 11.0 µM
  growth inhibition: 50%
[12]; at 33.0 µM
  growth inhibition: 54%
[12]; at 100.0 µM
  growth inhibition: 46%
[13]; at 1.2 µM
  growth inhibition: 6%
[13]; at 3.7 µM
  growth inhibition: 13%
[13]; at 11.0 µM
  growth inhibition: 58%
[13]; at 33.0 µM
  growth inhibition: 62%
[13]; at 100.0 µM
  growth inhibition: 56%
[14]; [17]
  growth inhibition: -5%
[14]; [18]
  growth inhibition: 42%
[14]; at 50.0 µM
  growth inhibition: 86.2% (active)
[15]; at 1.2 µM
  growth inhibition: 23%
[15]; at 3.7 µM
  growth inhibition: 38%
[15]; at 11.0 µM
  growth inhibition: 70% (active)
[15]; at 33.0 µM
  growth inhibition: 64%
[15]; at 100.0 µM
  growth inhibition: 49%

## CC(C)(C)c1ccc(NS(=O)(=O)c2ccc(N)cc2)cc1
[1]; at 1.2 µM
  growth inhibition: -1%
[1]; at 3.7 µM
  growth inhibition: -1%
[1]; at 11.0 µM
  growth inhibition: 1%
[1]; at 33.0 µM
  growth inhibition: 6%
[1]; at 100.0 µM
  growth inhibition: 46%
[2]; at 1.2 µM
  growth inhibition: 1%
[2]; at 3.7 µM
  growth inhibition: 2%
[2]; at 11.0 µM
  growth inhibition: 3%
[2]; at 33.0 µM
  growth inhibition: 3%
[2]; at 100.0 µM
  growth inhibition: 12%
[3]; at 1.2 µM
  growth inhibition: 4%
[3]; at 3.7 µM
  growth inhibition: 8%
[3]; at 11.0 µM
  growth inhibition: 10%
[3]; at 33.0 µM
  growth inhibition: 11%
[3]; at 100.0 µM
  growth inhibition: 14%
[4]; at 1.2 µM
  growth inhibition: 0%
[4]; at 3.7 µM
  growth inhibition: -1%
[4]; at 11.0 µM
  growth inhibition: 1%
[4]; at 33.0 µM
  growth inhibition: 2%
[4]; at 100.0 µM
  growth inhibition: 28%
[5]; at 1.2 µM
  growth inhibition: 4%
[5]; at 3.7 µM
  growth inhibition: 3%
[5]; [17]
  growth inhibition: 0%
[5]; at 11.0 µM
  growth inhibition: 14%
[5]; at 33.0 µM
  growth inhibition: 9%
[5]; [18]
  growth inhibition: -22%
[5]; at 50.0 µM
  growth inhibition: 98.3% (active)
[5]; at 100.0 µM
  growth inhibition: 37%
[6]; at 1.2 µM
  growth inhibition: 4%
[6]; at 3.7 µM
  growth inhibition: 4%
[6]; [17]
  growth inhibition: 6%
[6]; at 11.0 µM
  growth inhibition: 6%
[6]; at 33.0 µM
  growth inhibition: 7%
[6]; [18]
  growth inhibition: -5%
[6]; at 50.0 µM
  growth inhibition: 94.3% (active)
[6]; at 100.0 µM
  growth inhibition: 38%
[7]; at 1.2 µM
  growth inhibition: 1%
[7]; at 3.7 µM
  growth inhibition: -1%
[7]; at 11.0 µM
  growth inhibition: 1%
[7]; at 33.0 µM
  growth inhibition: 2%
[7]; at 100.0 µM
  growth inhibition: 40%
[8]; [17]
  growth inhibition: 0%
[8]; [18]
  growth inhibition: -16%
[8]; at 50.0 µM
  growth inhibition: 96.3% (active)
[9]; at 1.2 µM
  growth inhibition: 4%
[9]; at 3.7 µM
  growth inhibition: 2%
[9]; at 11.0 µM
  growth inhibition: 1%
[9]; at 33.0 µM
  growth inhibition: 4%
[9]; at 100.0 µM
  growth inhibition: 19%
[10]; [17]
  growth inhibition: 34%
[10]; [18]
  growth inhibition: -111%
[10]; at 50.0 µM
  growth inhibition: 98.4% (active)
[11]; at 1.2 µM
  growth inhibition: 0%
[11]; at 3.7 µM
  growth inhibition: 5%
[11]; [17]
  growth inhibition: 28%
[11]; at 11.0 µM
  growth inhibition: 9%
[11]; at 33.0 µM
  growth inhibition: 18%
[11]; [18]
  growth inhibition: -8%
[11]; at 50.0 µM
  growth inhibition: 95.8% (active)
[11]; at 100.0 µM
  growth inhibition: 12%
[12]; at 1.2 µM
  growth inhibition: 0%
[12]; at 3.7 µM
  growth inhibition: 1%
[12]; at 11.0 µM
  growth inhibition: 1%
[12]; at 33.0 µM
  growth inhibition: 4%
[12]; at 100.0 µM
  growth inhibition: 41%
[13]; at 1.2 µM
  growth inhibition: 5%
[13]; at 3.7 µM
  growth inhibition: 3%
[13]; at 11.0 µM
  growth inhibition: 7%
[13]; at 33.0 µM
  growth inhibition: -13%
[13]; at 100.0 µM
  growth inhibition: 48%
[16]; at 1.2 µM
  growth inhibition: 3%
[16]; at 3.7 µM
  growth inhibition: 6%
[16]; at 11.0 µM
  growth inhibition: 14%
[16]; at 33.0 µM
  growth inhibition: 17%
[16]; at 100.0 µM
  growth inhibition: 60%
[14]; [17]
  growth inhibition: -5%
[14]; [18]
  growth inhibition: -5%
[14]; at 50.0 µM
  growth inhibition: 97.2% (active)
[15]; at 1.2 µM
  growth inhibition: 3%
[15]; at 3.7 µM
  growth inhibition: 3%
[15]; at 11.0 µM
  growth inhibition: 15%
[15]; at 33.0 µM
  growth inhibition: 23%
[15]; at 100.0 µM
  growth inhibition: 54%
